Screening data deposited in PubChem by National Center for Advancing Translational Sciences (NCATS).
TDP1 block = qHTS Assay for Inhibitors of Tyrosyl-DNA Phosphodiesterase (TDP1) | Tyrosyl-DNA phosphodiesterase 1 (Homo sapiens), Q9NUW8 | recombinant TDP1, AlphaScreen DNA substrate cleavage | Potency, µM (highest dose often 130 µM), for the others: top-dose activity change, negative = inhibition, actives largely listed as inhibitors | actives 0.28% (n = 350,000) | AID 485290, 2010; further: nearly all actives have a fitted effect of over 40% in size
Target sequence (Q9NUW8 whole entry, looked up): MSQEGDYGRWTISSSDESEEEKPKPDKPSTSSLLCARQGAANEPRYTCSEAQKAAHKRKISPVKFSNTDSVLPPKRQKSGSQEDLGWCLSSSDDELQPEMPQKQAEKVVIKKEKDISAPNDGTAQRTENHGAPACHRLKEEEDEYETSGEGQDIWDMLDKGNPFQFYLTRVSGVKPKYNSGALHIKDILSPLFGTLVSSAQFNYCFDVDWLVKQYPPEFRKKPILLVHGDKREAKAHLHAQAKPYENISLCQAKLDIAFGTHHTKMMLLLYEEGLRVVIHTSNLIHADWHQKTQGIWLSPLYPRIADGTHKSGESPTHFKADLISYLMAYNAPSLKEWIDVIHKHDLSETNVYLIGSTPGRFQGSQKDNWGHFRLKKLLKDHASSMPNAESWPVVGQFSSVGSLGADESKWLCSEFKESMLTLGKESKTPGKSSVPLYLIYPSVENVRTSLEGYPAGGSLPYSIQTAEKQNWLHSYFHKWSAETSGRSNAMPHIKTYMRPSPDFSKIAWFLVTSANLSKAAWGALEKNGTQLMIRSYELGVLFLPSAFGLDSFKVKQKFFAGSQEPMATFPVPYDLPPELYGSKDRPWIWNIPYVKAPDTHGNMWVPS
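Steps: enzyme plus compound, 15 min RT; add biotin/phosphotyrosine-FITC oligonucleotide (15 nM final), react 5 min; add donor/acceptor beads (10 ug/ml final), 10 min; read AlphaScreen. Tdp1 at 1 nM final.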
Gal4-VP16 FLuc = VP16 counterscreen qHTS for inhibitors of ROR gamma transcriptional activity; Drosophila S2 Gal4-VP16 UAS-luciferase, luminescence, 20 h; Potency, µM (top dose mostly 53.6 µM), for the others: top-dose activity, negative = inhibition, usual class: inhibitors; actives 3.5% (n = 310,000); AID 2546, 2010;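 further: Gal4-VP16 expression switched on by copper sulfate through the metallothionein promoter; nearly all actives have a fitted effect of over 50% in size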
TDP1 cell CPT = qHTS for Inhibitors of human tyrosyl-DNA phosphodiesterase 1 (TDP1): qHTS in cells in presence of CPT; chicken DT40 Tdp1-/-;hTDP1 cells + 20 nM CPT, ATP luminescence, 48 h; Potency, µM (series often up to 46.2 µM), for the others: at the highest dose activity change, negative = growth inhibition, actives largely listed as inhibitors; actives 12% (n = 420,000); AID 686979, 2013; further: nearly all actives have a fitted effect of over 55% in size
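Chicken DT40 Tdp1-/- cells stably complemented with human TDP1 were seeded at 400 cells/well in medium containing 20 nM camptothecin, exposed to pin-transferred compounds, and grown at 37 °C for at least 48 hr. Viability was read as ATP luminescence.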
RORgamma inh = qHTS for inhibitors of ROR gamma transcriptional activity. Nuclear receptor ROR-gamma (Mus musculus), P51450. Drosophila S2 Gal4-RORgamma UAS-luciferase reporter, 20 h. Potency, µM (titrated, usually from 53.6 µM), without a hit: at the top dose activity change, negative = inhibition, hits mostly inhibitors. actives 5.4% (n = 310,000). AID 2551, 2010; further: nearly all actives have a fitted effect of over 60% in size
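A Gal4/UAS one-hybrid system in insect cells: metallothionein-promoter Gal4–ROR gamma fusion plus Photinus luciferase reporter. Copper sulfate 700 uM final, 20 hr ambient incubation, luminescent detection after 10 min with reagent.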
TDP1 cell noCPT = qHTS for Inhibitors of human tyrosyl-DNA phosphodiesterase 1 (TDP1): qHTS in cells in absence of CPT | DT40 Tdp1-/- hTDP1 cells, no CPT, ATP luminescence, 48 h | Potency, µM (top dose mostly 46.2 µM), without a hit: at the highest dose activity change, negative = growth inhibition, hits mostly inhibitors | actives 15% (n = 420,000) | AID 686978, 2013; further: nearly all actives have a fitted effect of over 55% in size
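Readout: luminescence from CellTiter-Glo after 30 min in the dark at RT. Cells: DT40 Tdp1-/- with stable hTDP1, 400/well. Exposure: compounds alone, ≥48 hr, 37 °C.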
Numbers without * were called inactive; [ ] = dose if it differs, or a comment. The list is not random: actives were taken first. Their share in the collection is about 19%. The call rests on the fitted dose curve; in most records, active means well fitted curve in the direction sought with a large enough effect; inconclusive means small, poorly fitted or top-dose-only effect, or another doubt; inactive means no such curve, though single readings can be large; an effect the other way counts as inactive or inconclusive. On the % scale 0 is the no-effect control and ±100 the full control effect; potency means the concentration at half of the fitted maximal effect.

Screening CCOc1cccc(/C=C/c2ccc3cccc(O)c3n2)c1OC returned Gal4-VP16 FLuc 13µM*, TDP1 cell CPT 21µM*, RORgamma inh 2.8µM* and TDP1 cell noCPT 18µM*.
Screening Cc1ccc2c(c1)C(C)(c1ccccc1)CC(C)(C)N2C(=O)c1ccc(F)cc1 (configuration not stated) returned TDP1 block 0%[12.3 µM], TDP1 cell CPT inconclusive and TDP1 cell noCPT 13µM*.
Cc1nc2ccc(NC(=O)c3ccccc3)cc2c(=O)n1Cc1ccc(F)cc1 was read as TDP1 cell CPT inconclusive and TDP1 cell noCPT 13µM*.
For O=c1[nH]c(SCc2ccc([N+](=O)[O-])cc2)nc2[nH]ncc12 the results were TDP1 block -1%, Gal4-VP16 FLuc 22%, TDP1 cell CPT -9%, RORgamma inh -16% and TDP1 cell noCPT -11%.
Screening COc1ccc(CN2[C@@H](CC(C)=O)c3ccc(/C=C/C(C)=O)cc3S2(=O)=O)cc1 returned TDP1 cell CPT 7.3µM* and TDP1 cell noCPT 9.2µM*.
`COc1ccc(NC(C)=O)cc1S(=O)(=O)NC(C)c1ccc(-n2ccnc2)cc1` (configuration not stated) gave TDP1 block 1%, TDP1 cell CPT 2% and TDP1 cell noCPT -10%.
For CC(C(=O)NCCC1=CCCCC1)c1ccc([N+](=O)[O-])cc1 (configuration not stated) the results were TDP1 block 5%, Gal4-VP16 FLuc -11%[10 µM], TDP1 cell CPT inconclusive, RORgamma inh 28% and TDP1 cell noCPT 16µM*.
O=C(O)/C=C\C(=O)Nc1ccccc1F was read as TDP1 block 3%, Gal4-VP16 FLuc 6%, TDP1 cell CPT -14%, RORgamma inh -12% and TDP1 cell noCPT 2%.
`CCCC(=O)Nc1ccc(C(=O)NCC2CCCO2)cc1` (configuration not stated) gave TDP1 block -1%, Gal4-VP16 FLuc -1%, TDP1 cell CPT -3%, RORgamma inh 7% and TDP1 cell noCPT 2%.
CCOc1ccc2[nH]c3nc(SCC(=O)NC4CC4)nnc3c2c1 was read as TDP1 block 3%, Gal4-VP16 FLuc 2%, TDP1 cell CPT inconclusive, RORgamma inh 12% and TDP1 cell noCPT inconclusive.
Screening COc1ccccc1NS(=O)(=O)c1ccc(C(=O)N2CCN(c3ccccc3)CC2)cc1 returned TDP1 block 2%, TDP1 cell CPT inconclusive and TDP1 cell noCPT inconclusive.
`O=C1C(=O)N(CNc2ccccn2)c2ccccc21` gave TDP1 block 2%, Gal4-VP16 FLuc 2%, TDP1 cell CPT 2.1µM*, RORgamma inh -16% and TDP1 cell noCPT 1.6µM*.
Screening CCc1cc(C(=O)c2ccc(Br)cc2)c(NC(=O)CN(CC)CC)s1 returned TDP1 block 4%, Gal4-VP16 FLuc 11µM*, TDP1 cell CPT inconclusive, RORgamma inh 6.3µM* and TDP1 cell noCPT -24%.
`O=C(CCC1CCCN(C(=O)C2=CCCC2)C1)N1CCN(c2ccccn2)CC1` (configuration not stated) gave TDP1 block 6%, Gal4-VP16 FLuc 6%, TDP1 cell CPT -21%, RORgamma inh 28% and TDP1 cell noCPT 23µM*.
